Here are results for 13 compounds from PubChem BioAssay.

The source made the active and inactive calls.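 Rule for the calls: active = luciferase signal above three times the same-plate solvent-only control wells; inactive = the rest.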

For this experiment, the target named is Mitogen-activated protein kinase 7 (Homo sapiens) (UniProt Q13164). The experiment is described as follows: ERK5 transactivation activators in reporter cells, primary screen, cell-based, HTS (AID 1508626).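 Note: luciferase driven by Gal4-ERK5 fusion binding five Gal4 sites before minimal TATA.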 Particulars: HeLa Gal4-ERK5 transactivation, 18 h, at 5 µM, active compounds read high.
Sequence of Mitogen-activated protein kinase 7 (Homo sapiens) (Q13164 whole entry, looked up, the tested form may be a part): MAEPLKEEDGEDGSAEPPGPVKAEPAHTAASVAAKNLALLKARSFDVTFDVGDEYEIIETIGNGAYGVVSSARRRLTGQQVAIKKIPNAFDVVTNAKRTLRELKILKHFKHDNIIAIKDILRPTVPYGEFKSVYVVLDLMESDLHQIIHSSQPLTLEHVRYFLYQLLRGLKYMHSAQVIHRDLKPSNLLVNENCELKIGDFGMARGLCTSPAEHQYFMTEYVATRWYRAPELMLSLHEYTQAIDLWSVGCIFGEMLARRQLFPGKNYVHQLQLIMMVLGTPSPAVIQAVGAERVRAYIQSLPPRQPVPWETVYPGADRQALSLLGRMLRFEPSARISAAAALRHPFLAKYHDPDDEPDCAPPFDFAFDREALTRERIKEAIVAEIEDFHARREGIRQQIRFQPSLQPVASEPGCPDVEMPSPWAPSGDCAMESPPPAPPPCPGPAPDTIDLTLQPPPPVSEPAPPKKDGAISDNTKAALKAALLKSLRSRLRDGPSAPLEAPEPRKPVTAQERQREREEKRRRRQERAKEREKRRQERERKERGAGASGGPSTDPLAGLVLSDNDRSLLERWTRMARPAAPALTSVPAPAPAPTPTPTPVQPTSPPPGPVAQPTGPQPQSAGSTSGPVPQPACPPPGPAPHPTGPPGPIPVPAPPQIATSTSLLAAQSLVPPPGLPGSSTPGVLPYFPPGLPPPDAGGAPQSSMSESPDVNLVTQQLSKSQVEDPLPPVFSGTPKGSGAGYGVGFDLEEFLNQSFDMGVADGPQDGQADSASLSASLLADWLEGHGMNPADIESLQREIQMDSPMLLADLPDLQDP
Regarding `COc1cc2c(cc1OC)[C@@H]1C(=O)c3ccc4c(c3O[C@@H]1CO2)C[C@H](C(C)C)O4`, the luciferase signal was 152 AU (inactive). In the case of `COC1=C[C@]23CCCN2CCc2cc4c(cc2[C@@H]3[C@@H]1O)OCO4` it was 56 AU (inactive); in that of `CC(=O)OC1C[C@@]2(C)[C@H](c3ccoc3)C[C@H]3O[C@]32[C@]2(C)C(=O)C(O)=C3C(C)(C)C(=O)C=C[C@]3(C)C12` (stereo partly drawn), 12 AU (inactive).

`CC(=O)O[C@@H]1CC[C@@]2(C)[C@@H](CC[C@@H]3[C@@H]2CC[C@]2(C)C(=O)CC[C@@H]32)C1`: the luciferase signal is 28 AU (inactive). Take `CC[C@@H](C)C(=O)O[C@H]1[C@H](O)[C@H]2[C@@H](CN3C[C@@H](C)CC[C@H]3[C@@]2(C)O)[C@@H]2C[C@]34O[C@]5(O)[C@@H](OC(=O)[C@](C)(O)[C@@H](C)O)CC[C@@]3(C)[C@@H]5[C@@H](OC(C)=O)[C@@H](OC(C)=O)[C@H]4[C@@]21O`: the luciferase signal was 88 AU (inactive).

For `CC(=O)O[C@H]1C(=O)[C@@]2(C)[C@H]([C@H](OC(=O)c3ccccc3)[C@]3(O)C[C@H](O)C(C)=C1C3(C)C)[C@]1(OC(C)=O)CO[C@@H]1C[C@@H]2O`, the luciferase signal was 136 AU (inactive). In the case of `C[C@@H]1O[C@@H](O[C@H]2CC[C@]3(C=O)[C@H]4CC[C@]5(C)[C@@H](C6=CC(=O)OC6)CC[C@]5(O)[C@@H]4CC[C@]3(O)C2)[C@H](O)[C@H](O)[C@H]1O` it was 4 AU (inactive); in that of `CC[C@H]1[C@@H]2C[C@H]3[C@@H]4N(C)c5ccccc5[C@]45C[C@@H]([C@H]2[C@H]5O)N3[C@@H]1O`, 116 AU (inactive); in that of `C[C@@H]1CC[C@@]2(OC1)O[C@H]1[C@@H](O)[C@H]3[C@@H]4CC[C@H]5C[C@@H](O[C@@H]6O[C@H](CO)[C@H](O[C@@H]7O[C@H](CO)[C@@H](O)[C@H](O[C@@H]8OC[C@@H](O)[C@H](O)[C@H]8O)[C@H]7O[C@@H]7O[C@H](CO)[C@H](O)[C@H](O[C@@H]8O[C@H](CO)[C@@H](O)[C@H](O)[C@H]8O)[C@H]7O)[C@H](O)[C@H]6O)[C@H](O)C[C@]5(C)[C@H]4CC[C@]3(C)[C@H]1[C@@H]2C`, 48 AU (inactive). For `CCC(C)C(=O)OC1C[C@@]2(C)[C@H](c3ccoc3)OC(=O)CC23OC2(C)OC34C(OC(=O)C(C)C)[C@@]3(O)[C@@H](OC(=O)C5(C)OC5C)[C@@]5(C)C[C@]3(O)[C@@](C)([C@H]5CC(=O)OC)C14O2` (stereo partly drawn) the value was 44 AU (inactive); for `CC(=O)O[C@@H]1[C@H]2CC[C@H]3[C@@](C)(O)[C@@H]4C[C@H](O)C(C)(C)[C@@]4(O)[C@@H](O)C[C@@]13C[C@@]2(C)O`, 32 AU (inactive). For `COC(=O)C1=CO[C@@H](C)[C@@H]2CN3CC[C@@]4(C(=O)Nc5ccccc54)[C@H]3C[C@H]12` the value was 32 AU (inactive); for `COc1cc([C@@H]2c3cc4c(cc3[C@@H](O)[C@H]3COC(=O)[C@H]23)OCO4)cc(OC)c1O`, 72 AU (inactive).
